Consider six sequences from PMC11006913.

Assay in all cases: PBM; 200 nM protein, PBS
What all share (conditions): dsDNA, one strand shown

In test [1] the target is HOXB4 (Homo sapiens, UniProt P17483 148-234).
Test [2] concerns the target HOXA4 (Homo sapiens, UniProt Q00056 201-287, W262R).
Test [3] concerns the target HOXA2 (Homo sapiens, UniProt O43364 129-215, R185T).
Test [4] concerns the target HOXA4 (Homo sapiens, UniProt Q00056 201-287, R217L).
Test [5] deals with HOXB4 (Homo sapiens, UniProt P17483 148-234, V174I).
Test [6] addresses HOXA2 (Homo sapiens, UniProt O43364 129-215, R185K).
Test [7] concerns the target HOXA4 (Homo sapiens, UniProt Q00056 201-287).
Test [8] has as its target HOXA2 (Homo sapiens, UniProt O43364 129-215, Y150S).
Test [9] addresses HOXA4 (Homo sapiens, UniProt Q00056 201-287, W262F).
Test [10] concerns the target HOXA2 (Homo sapiens, UniProt O43364 129-215).
In test [11] the target is HOXA7 (Homo sapiens, UniProt P31268 116-202).
Test [12] has as its target HOXC10 (Homo sapiens, UniProt Q9NYD6 254-340).
In test [13] the target is HOXC10 (Homo sapiens, UniProt Q9NYD6 254-340, K271E).
The target of test [14] is HOXA7 (Homo sapiens, UniProt P31268 116-202, W177C).
For test [15], the target named is HOXC9 (Homo sapiens, UniProt P31274 178-260, K195R).
Test [16] deals with HOXC9 (Homo sapiens, UniProt P31274 178-260).
Test [17] has as its target HOXC9 (Homo sapiens, UniProt P31274 178-260, R193K).
The target in test [18] is HOXC9 (Homo sapiens, UniProt P31274 178-260, R222W).
The target of a further test is T1, NKX2-6 (Homo sapiens, UniProt A6NCS4 118-204, R150C).
T1 sequence: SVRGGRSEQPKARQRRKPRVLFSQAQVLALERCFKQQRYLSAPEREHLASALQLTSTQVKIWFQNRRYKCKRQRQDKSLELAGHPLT

Test [19] has as its target ALX3 (Homo sapiens, UniProt O95076 139-225, N203Q).
Test [20] addresses ALX3 (Homo sapiens, UniProt O95076 139-225).
Test [21] addresses VAX1 (Homo sapiens, UniProt Q5SQQ9 86-172).
In test [22] the target is ALX3 (Homo sapiens, UniProt O95076 139-225, L168Q).
Test [23] deals with ALX3 (Homo sapiens, UniProt O95076 139-225, L168V).
Test [24] has as its target VAX1 (Homo sapiens, UniProt Q5SQQ9 86-172, T142I).
Test [25] addresses ALX3 (Homo sapiens, UniProt O95076 139-225, N203S).
For test [26], the target named is VAX1 (Homo sapiens, UniProt Q5SQQ9 86-172, K157R).
Another test deals with T2, VENTX (Homo sapiens, UniProt O95231 78-163, Y115F).
T2 sequence: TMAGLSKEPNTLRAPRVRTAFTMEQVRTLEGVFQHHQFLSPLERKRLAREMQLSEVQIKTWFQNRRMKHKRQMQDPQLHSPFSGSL

The next test addresses HOXB6 (Homo sapiens, UniProt P17509 132-218, K202E).
Test [27] has as its target PROP1 (Homo sapiens, UniProt O75360 56-141).
For test [28], the target named is PROP1 (Homo sapiens, UniProt O75360 56-141, R99H).
Test [29] has as its target PROP1 (Homo sapiens, UniProt O75360 56-141, F88S).

Chain of HOXA2 (Homo sapiens, UniProt O43364 129-215, R185K) (O43364 129-215 R185K): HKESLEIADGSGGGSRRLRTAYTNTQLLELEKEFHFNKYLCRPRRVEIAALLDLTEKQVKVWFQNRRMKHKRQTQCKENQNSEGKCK
Chain of VAX1 (Homo sapiens, UniProt Q5SQQ9 86-172, T142I) (Q5SQQ9 86-172 T142I): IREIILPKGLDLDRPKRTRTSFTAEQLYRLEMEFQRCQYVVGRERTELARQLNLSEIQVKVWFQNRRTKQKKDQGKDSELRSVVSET
Chain of HOXA4 (Homo sapiens, UniProt Q00056 201-287) (Q00056 201-287): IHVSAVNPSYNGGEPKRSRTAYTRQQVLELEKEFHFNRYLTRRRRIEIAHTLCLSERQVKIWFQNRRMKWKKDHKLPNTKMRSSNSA
Chain of HOXA4 (Homo sapiens, UniProt Q00056 201-287, W262F) (Q00056 201-287 W262F): as the sequence (Q00056 201-287) above, with W62F counted along it
Chain of HOXB4 (Homo sapiens, UniProt P17483 148-234, V174I) (P17483 148-234 V174I): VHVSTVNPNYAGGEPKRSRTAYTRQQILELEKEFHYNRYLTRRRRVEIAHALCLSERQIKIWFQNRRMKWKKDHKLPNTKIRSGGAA
Chain of HOXA2 (Homo sapiens, UniProt O43364 129-215) (O43364 129-215): as the sequence (O43364 129-215 R185K) above, with K57R counted along it
Chain of VAX1 (Homo sapiens, UniProt Q5SQQ9 86-172) (Q5SQQ9 86-172): as the sequence (Q5SQQ9 86-172 T142I) above, with I57T counted along it
Chain of HOXA2 (Homo sapiens, UniProt O43364 129-215, Y150S) (O43364 129-215 Y150S): as the sequence (O43364 129-215 R185K) above, with Y22S, K57R counted along it
Chain of HOXA4 (Homo sapiens, UniProt Q00056 201-287, W262R) (Q00056 201-287 W262R): as the sequence (Q00056 201-287) above, with W62R counted along it
Chain of HOXA2 (Homo sapiens, UniProt O43364 129-215, R185T) (O43364 129-215 R185T): as the sequence (O43364 129-215 R185K) above, with K57T counted along it
Chain of VAX1 (Homo sapiens, UniProt Q5SQQ9 86-172, K157R) (Q5SQQ9 86-172 K157R): as the sequence (Q5SQQ9 86-172 T142I) above, with I57T, K72R counted along it
Chain of HOXB4 (Homo sapiens, UniProt P17483 148-234) (P17483 148-234): as the sequence (P17483 148-234 V174I) above, with I27V counted along it
Chain of HOXA4 (Homo sapiens, UniProt Q00056 201-287, R217L) (Q00056 201-287 R217L): as the sequence (Q00056 201-287) above, with R17L counted along it
Chain of HOXC9 (Homo sapiens, UniProt P31274 178-260, R193K) (P31274 178-260 R193K): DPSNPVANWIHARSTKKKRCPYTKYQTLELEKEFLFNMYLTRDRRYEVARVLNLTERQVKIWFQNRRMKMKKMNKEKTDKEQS
Chain of PROP1 (Homo sapiens, UniProt O75360 56-141, F88S) (O75360 56-141 F88S): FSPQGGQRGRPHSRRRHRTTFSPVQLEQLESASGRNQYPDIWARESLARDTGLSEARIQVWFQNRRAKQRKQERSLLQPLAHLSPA
Chain of HOXC10 (Homo sapiens, UniProt Q9NYD6 254-340) (Q9NYD6 254-340): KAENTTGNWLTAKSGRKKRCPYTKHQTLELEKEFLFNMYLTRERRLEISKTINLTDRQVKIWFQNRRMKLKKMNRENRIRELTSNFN
Chain of ALX3 (Homo sapiens, UniProt O95076 139-225, L168Q) (O95076 139-225 L168Q): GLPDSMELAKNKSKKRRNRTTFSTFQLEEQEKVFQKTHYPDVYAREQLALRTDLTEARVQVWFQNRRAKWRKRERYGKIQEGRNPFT
Chain of HOXC9 (Homo sapiens, UniProt P31274 178-260, K195R) (P31274 178-260 K195R): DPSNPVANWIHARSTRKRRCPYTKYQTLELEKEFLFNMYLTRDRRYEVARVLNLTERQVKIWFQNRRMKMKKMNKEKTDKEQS
Chain of ALX3 (Homo sapiens, UniProt O95076 139-225, L168V) (O95076 139-225 L168V): as the sequence (O95076 139-225 L168Q) above, with Q30V counted along it
Chain of ALX3 (Homo sapiens, UniProt O95076 139-225, N203S) (O95076 139-225 N203S): as the sequence (O95076 139-225 L168Q) above, with Q30L, N65S counted along it
Chain of HOXC9 (Homo sapiens, UniProt P31274 178-260, R222W) (P31274 178-260 R222W): as the sequence (P31274 178-260 R193K) above, with K16R, R45W counted along it
Chain of PROP1 (Homo sapiens, UniProt O75360 56-141, R99H) (O75360 56-141 R99H): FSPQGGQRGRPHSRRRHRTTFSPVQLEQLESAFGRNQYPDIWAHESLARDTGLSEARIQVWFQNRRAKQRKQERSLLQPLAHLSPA
Chain of HOXC10 (Homo sapiens, UniProt Q9NYD6 254-340, K271E) (Q9NYD6 254-340 K271E): as the sequence (Q9NYD6 254-340) above, with K18E counted along it
Chain of HOXC9 (Homo sapiens, UniProt P31274 178-260) (P31274 178-260): as the sequence (P31274 178-260 R193K) above, with K16R counted along it
Chain of PROP1 (Homo sapiens, UniProt O75360 56-141) (O75360 56-141): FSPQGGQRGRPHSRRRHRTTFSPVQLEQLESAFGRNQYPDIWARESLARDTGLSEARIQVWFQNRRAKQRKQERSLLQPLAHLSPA
Chain of HOXA7 (Homo sapiens, UniProt P31268 116-202) (P31268 116-202): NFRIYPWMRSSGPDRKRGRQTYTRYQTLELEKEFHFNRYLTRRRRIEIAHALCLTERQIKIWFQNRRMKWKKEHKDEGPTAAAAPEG
Chain of HOXA7 (Homo sapiens, UniProt P31268 116-202, W177C) (P31268 116-202 W177C): as the sequence (P31268 116-202) above, with W62C counted along it
Chain of ALX3 (Homo sapiens, UniProt O95076 139-225) (O95076 139-225): as the sequence (O95076 139-225 L168Q) above, with Q30L counted along it
Chain of ALX3 (Homo sapiens, UniProt O95076 139-225, N203Q) (O95076 139-225 N203Q): as the sequence (O95076 139-225 L168Q) above, with Q30L, N65Q counted along it
Chain of HOXB6 (P17509 132-218 K202E): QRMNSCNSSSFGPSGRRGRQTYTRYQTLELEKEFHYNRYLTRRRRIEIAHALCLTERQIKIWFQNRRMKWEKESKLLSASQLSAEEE

On to TATAATGA, for which the binding signal in the test with HOXB4 [1] is 13 upbm affinity estimate (log intensity, higher = more binding, comparable within an allelic series); with HOXA4 [2], 10.5 upbm affinity estimate (log intensity, higher = more binding, comparable within an allelic series); with HOXA2 [3], 12 upbm affinity estimate (log intensity, higher = more binding, comparable within an allelic series); with HOXA4 [4], 11.9 upbm affinity estimate (log intensity, higher = more binding, comparable within an allelic series); in the test with HOXB4 [5], 13.5 upbm affinity estimate (log intensity, higher = more binding, comparable within an allelic series); with HOXA2 [6], 12.8 upbm affinity estimate (log intensity, higher = more binding, comparable within an allelic series). In addition, the binding signal with HOXA4 [7] is 13.6 upbm affinity estimate (log intensity, higher = more binding, comparable within an allelic series); in the test with HOXA2 [8] it was 10.9 upbm affinity estimate (log intensity, higher = more binding, comparable within an allelic series); with HOXA4 [9], 11.2 upbm affinity estimate (log intensity, higher = more binding, comparable within an allelic series); with HOXA2 [10] it was 12.1 upbm affinity estimate (log intensity, higher = more binding, comparable within an allelic series).

For ACCGTGGG, the binding signal was 7.69 upbm affinity estimate (log intensity, higher = more binding, comparable within an allelic series) with HOXB4 [1]; 8.39 upbm affinity estimate (log intensity, higher = more binding, comparable within an allelic series) with HOXA7 [11]; 10.1 upbm affinity estimate (log intensity, higher = more binding, comparable within an allelic series) with HOXC10 [12]; 7.68 upbm affinity estimate (log intensity, higher = more binding, comparable within an allelic series) in the test with HOXB4 [5]; 10 upbm affinity estimate (log intensity, higher = more binding, comparable within an allelic series) with HOXC10 [13]; 8.44 upbm affinity estimate (log intensity, higher = more binding, comparable within an allelic series) in the test with HOXA7 [14].

As to CGTGGCGC, the binding signal with HOXB4 [1] is 7.6 upbm affinity estimate (log intensity, higher = more binding, comparable within an allelic series); in the test with HOXC9 [15], 9.49 upbm affinity estimate (log intensity, higher = more binding, comparable within an allelic series); with HOXB4 [5], 7.68 upbm affinity estimate (log intensity, higher = more binding, comparable within an allelic series); in the test with HOXC9 [16], 9.5 upbm affinity estimate (log intensity, higher = more binding, comparable within an allelic series); with HOXC9 [17], 9.45 upbm affinity estimate (log intensity, higher = more binding, comparable within an allelic series); with HOXC9 [18], 9.81 upbm affinity estimate (log intensity, higher = more binding, comparable within an allelic series).

With ACCGCCGG, the binding signal in the test with HOXB4 [1] was 7.71 upbm affinity estimate (log intensity, higher = more binding, comparable within an allelic series); with HOXA4 [2], 9.74 upbm affinity estimate (log intensity, higher = more binding, comparable within an allelic series); with HOXA2 [3], 7.21 upbm affinity estimate (log intensity, higher = more binding, comparable within an allelic series); in the test with HOXA4 [4] it was 9.58 upbm affinity estimate (log intensity, higher = more binding, comparable within an allelic series); with HOXB4 [5], 7.62 upbm affinity estimate (log intensity, higher = more binding, comparable within an allelic series); in the test with NKX2-6, 9.49 upbm affinity estimate (log intensity, higher = more binding, comparable within an allelic series). The binding signal was 7.72 upbm affinity estimate (log intensity, higher = more binding, comparable within an allelic series) with ALX3 [19]; 10.2 upbm affinity estimate (log intensity, higher = more binding, comparable within an allelic series) with HOXA2 [6]; 9.85 upbm affinity estimate (log intensity, higher = more binding, comparable within an allelic series) in the test with HOXA4 [7]; 7.95 upbm affinity estimate (log intensity, higher = more binding, comparable within an allelic series) with ALX3 [20]; 7.52 upbm affinity estimate (log intensity, higher = more binding, comparable within an allelic series) in the test with VAX1 [21]; 7.7 upbm affinity estimate (log intensity, higher = more binding, comparable within an allelic series) in the test with ALX3 [22]. In addition, the binding signal with ALX3 [23] was 7.65 upbm affinity estimate (log intensity, higher = more binding, comparable within an allelic series); with VAX1 [24], 7.48 upbm affinity estimate (log intensity, higher = more binding, comparable within an allelic series); with HOXA2 [8], 10.4 upbm affinity estimate (log intensity, higher = more binding, comparable within an allelic series); with HOXA4 [9] it was 9.75 upbm affinity estimate (log intensity, higher = more binding, comparable within an allelic series); in the test with ALX3 [25], 7.69 upbm affinity estimate (log intensity, higher = more binding, comparable within an allelic series); in the test with HOXA2 [10], 7.23 upbm affinity estimate (log intensity, higher = more binding, comparable within an allelic series). Moreover, the binding signal in the test with VAX1 [26] is 7.38 upbm affinity estimate (log intensity, higher = more binding, comparable within an allelic series).

With CCTAATGA, the binding signal with HOXB4 [1] is 13 upbm affinity estimate (log intensity, higher = more binding, comparable within an allelic series); with HOXA4 [2] it was 10.5 upbm affinity estimate (log intensity, higher = more binding, comparable within an allelic series); with VENTX it was 11.5 upbm affinity estimate (log intensity, higher = more binding, comparable within an allelic series); with HOXA2 [3], 12.7 upbm affinity estimate (log intensity, higher = more binding, comparable within an allelic series); with HOXA4 [4], 11.7 upbm affinity estimate (log intensity, higher = more binding, comparable within an allelic series); with HOXB4 [5], 13.6 upbm affinity estimate (log intensity, higher = more binding, comparable within an allelic series). Besides, the binding signal was 13.4 upbm affinity estimate (log intensity, higher = more binding, comparable within an allelic series) with HOXA2 [6]; 13.7 upbm affinity estimate (log intensity, higher = more binding, comparable within an allelic series) with HOXA4 [7]; 13.2 upbm affinity estimate (log intensity, higher = more binding, comparable within an allelic series) with VAX1 [21]; 13 upbm affinity estimate (log intensity, higher = more binding, comparable within an allelic series) with VAX1 [24]; 10.7 upbm affinity estimate (log intensity, higher = more binding, comparable within an allelic series) with HOXA2 [8]; 11.6 upbm affinity estimate (log intensity, higher = more binding, comparable within an allelic series) with HOXA4 [9]. Moreover, the binding signal with HOXA2 [10] is 12.4 upbm affinity estimate (log intensity, higher = more binding, comparable within an allelic series); with VAX1 [26] it was 13 upbm affinity estimate (log intensity, higher = more binding, comparable within an allelic series).

Take TAATGATA: the binding signal with HOXB4 [1] was 13.4 upbm affinity estimate (log intensity, higher = more binding, comparable within an allelic series); in the test with HOXA4 [2], 10.5 upbm affinity estimate (log intensity, higher = more binding, comparable within an allelic series); with HOXB6, 10 upbm affinity estimate (log intensity, higher = more binding, comparable within an allelic series); in the test with HOXA2 [3] it was 12.2 upbm affinity estimate (log intensity, higher = more binding, comparable within an allelic series); in the test with HOXA4 [4] it was 12.2 upbm affinity estimate (log intensity, higher = more binding, comparable within an allelic series); with HOXB4 [5], 14.1 upbm affinity estimate (log intensity, higher = more binding, comparable within an allelic series). For the same sequence, the binding signal with HOXA2 [6] was 13.2 upbm affinity estimate (log intensity, higher = more binding, comparable within an allelic series); with HOXA4 [7], 13.9 upbm affinity estimate (log intensity, higher = more binding, comparable within an allelic series); with PROP1 [27] it was 9.99 upbm affinity estimate (log intensity, higher = more binding, comparable within an allelic series); with PROP1 [28], 9.25 upbm affinity estimate (log intensity, higher = more binding, comparable within an allelic series); with VAX1 [21] it was 12.7 upbm affinity estimate (log intensity, higher = more binding, comparable within an allelic series); with PROP1 [29], 7.61 upbm affinity estimate (log intensity, higher = more binding, comparable within an allelic series). In addition, the binding signal with VAX1 [24] was 12.5 upbm affinity estimate (log intensity, higher = more binding, comparable within an allelic series); in the test with HOXA2 [8] it was 11 upbm affinity estimate (log intensity, higher = more binding, comparable within an allelic series); in the test with HOXA4 [9], 11.6 upbm affinity estimate (log intensity, higher = more binding, comparable within an allelic series); with HOXA2 [10] it was 12.3 upbm affinity estimate (log intensity, higher = more binding, comparable within an allelic series); in the test with VAX1 [26], 12.3 upbm affinity estimate (log intensity, higher = more binding, comparable within an allelic series).
